tim23-1 inh: tim23-1 yeast growth inhibition; inhibition, % at 20 µM; S. cerevisiae tim23-1 growth, BacTiter-Glo luminescence, 24 h; 330,000 compounds, 1.3% hits;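 active means growth inhibition of the mutant yeast at or above 50%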;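 further: temperature-sensitive mutant grown at 25 °C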
PfHsp90 set2: growth inhibition of yeast expressing Plasmodium Hsp90 | inhibition, % at 9.4 µM | 310,000 compounds, 0.32% hits | S. cerevisiae expressing PfHsp90, BacTiter-Glo ATP, 48 h; yeast lacking PDR1 and PDR3 efflux regulators;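 active means every replicate shows inhibition above about 80%, whatever the replicate mean, limit read from the data; inconclusive means mean inhibition reaches the set limit but some replicate falls short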
tim10-1 inh: tim10-1 yeast growth inhibition; inhibition, % at 20 µM; S. cerevisiae tim10-1 ts strain growth, BacTiter-Glo, 24 h; AID 463190; 330,000 compounds, 2.2% hits;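 active means inhibition of at least 40%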;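 further: mutant grown at 25 °C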
NALP1 yeast inh: blocks the NALP1 inflammasome reconstituted in yeast. S. cerevisiae NALP1/ASC/caspase-1 growth, X-gal OD620, 72 h. inhibition, % at 10 µM. 280,000 compounds, 0.61% hits; in the data active means inhibition mostly above about 24%, no sharp cut-off; inactive means mostly below about 32%
TIM10 inh: inhibits growth of TIM10 yeast strain; S. cerevisiae TIM10 strain growth, BacTiter-Glo luminescence, 24 h; inhibition, % at 10 µM; 330,000 compounds, 1.4% hits; AID 463195;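 active means inhibition of 40% or more at the single tested concentration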;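 further: wild-type TIM10 isogenic control strain grown at permissive 25 °C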
NALP3 yeast inh: NALP3 inhibition in yeast. 330,000 compounds, 0.39% hits. Yeast reconstituted NLRP3/ASC/caspase-1, beta-gal luminescence, 24 h. inhibition, % at 10 µM. AID 2825;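 active means inhibition of 50% or more; inactive means inhibition below 50%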
tim10-1 confirm: confirmation of tim10-1 mutant yeast growth inhibitors; shares compounds with tim10-1 inh; S. cerevisiae tim10-1 ts strain growth, BacTiter-Glo, 24 h; inhibition, % at 20 µM; 7,400 compounds, 56% hits;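 active means inhibition of yeast growth at or above a set limit in either of two repeat tests at 20 µM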;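 further: tim10-1 mutant grown at permissive 25 °C to find synthetic lethal compounds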
Each line names hits and unclear results; the compound was inactive in the other large screens (follow-up assays come after a bar, where shown). Sampled rows, rich in hits. Any-hit rate of the full collection: about 4.2%.

COc1ccc(N(CC(=O)N2CCc3ccccc3C2)S(C)(=O)=O)cc1Cl	none
C=CCOc1cccc(C2/C(=C(\O)c3ccc4c(c3)OCCO4)C(=O)C(=O)N2CCN2CCOCC2)c1 (stereo not given)	none
O=C(Nc1nc(-c2ccccn2)cs1)c1ccco1	none
CS(=O)(=O)c1cnc(-c2ccccc2)nc1Sc1ccc(F)cc1	none
COc1ccc(N(CC(=O)Nc2ccc(C)c(C)c2)S(=O)(=O)c2c(C)noc2C)cc1	tim10-1 inh 45 | tim10-1 confirm inactive
O=C(CCCOc1ccc(Cl)cc1)N1CCCCC1	none
Cn1c(NNC(=O)c2cccc3ccccc23)cc(=O)n(C)c1=O	none
CC(NC(=O)Cc1cccc(C(F)(F)F)c1)c1ccc(F)cc1 (stereo not given)	none
O=c1cc(-c2ccccc2)n(S(=O)(=O)c2ccccc2)o1	none
CC(C)c1ccc(/C=N/n2c(COc3ccccc3)n[nH]c2=S)cc1	tim10-1 inh 43 | tim10-1 confirm inactive
Cc1ccc(C(=O)O/N=C(\c2ccccc2)c2cccnc2)cc1	tim10-1 inh 42 | tim10-1 confirm 36
CCC(C(=O)N(C(C)C)C(C)C)c1ccccc1 (stereo not given)	none (no result: NALP1 yeast inh)
Cc1ccccc1NC(=O)c1ccc(F)c(S(=O)(=O)N2CCN(c3ccccn3)CC2)c1	tim10-1 inh 41 | tim10-1 confirm 39
Cc1c(/C(O)=C2/C(=O)C(=O)N(Cc3cccnc3)C2c2ccccn2)cnn1-c1ccccc1 (stereo not given)	none
Cc1ccc(N=Nc2c(N)[nH]n3c(=O)cc(-c4ccccc4)nc23)cc1	tim10-1 inh 50 (no result: PfHsp90 set2) | tim10-1 confirm inactive
COc1ccccc1-c1cc(C(F)(F)F)nc(S(=O)(=O)CCCC(=O)N2CCOCC2)n1	tim10-1 inh 40 | tim10-1 confirm inactive
CC(=O)Oc1ccc2c(=O)c(-c3ccccc3)coc2c1	tim10-1 inh 42 | tim10-1 confirm 32
Cc1cccc(-c2onc3ccc(C(=O)/C=C/N(C)C)cc23)c1	PfHsp90 set2 inconclusive, tim10-1 inh 48 | tim10-1 confirm inactive
COc1ccc(CNC(=S)NC2CCCC2)cc1	none
CCCCCCCCNC(=O)/C(C#N)=C/c1ccc(SC)cc1	tim10-1 inh 50 | tim10-1 confirm 38
O=C(NCc1n[nH]c(=S)n1-c1ccc(Br)cc1)c1cccs1	none
COc1cc2c(cc1OC)/C(=C/c1ccc(Br)cc1)C(=O)OC2	tim10-1 inh 43 | tim10-1 confirm inactive
CSCCC(C)N1CCC(Oc2ccc(C(=O)N3CCCC3)cc2)CC1 (stereo not given)	none
O=c1c2ccccc2nc2c3ccccc3c(NCCO)nn12	tim10-1 inh 41.8 | tim10-1 confirm 32.5
Nc1c(C(=O)c2ccc(F)cc2)oc2ccccc12	tim10-1 inh 45.3 | tim10-1 confirm inactive
CC1(C)CC(=O)C2=C(C1)N=C1c3ccccc3C(=O)C1C2c1ccc(Cl)cc1 (stereo not given)	tim10-1 inh 44 | tim10-1 confirm 31
Fc1cc(F)cc(Nc2nc(Cl)nc(NC3CCCC3)n2)c1	tim10-1 inh 45 (no result: NALP1 yeast inh) | tim10-1 confirm 19
CCOc1ccc(CCNC(=O)c2cccc(S(=O)(=O)N3CCCCC3)c2)cc1OCC	none (no result: NALP1 yeast inh)
Cc1ccc(C(=O)OCC(=O)c2c[nH]c3ccccc23)cc1	none
COC(=O)CCc1c(C)c(C(=O)c2cc(OC)c(OC)c(OC)c2)c2ccccn12	none
Cc1ccsc1C1NC(=O)c2c(sc3c2CCCC3)N1 (stereo not given)	tim10-1 inh 48 | tim10-1 confirm 35
CSc1nc2ccc(NS(=O)(=O)c3ccccc3F)cc2s1	none
Cc1nc2sc(-c3ccccc3)cc2c(=O)n1N	none
Oc1ccc(/C=N/NC(=S)N/N=C/c2ccc(O)cc2)cc1	tim10-1 inh 41 | tim10-1 confirm inactive
Cc1ccc([N+](=O)[O-])cc1NC(=O)CSc1nnc(C)n1CC1CCCO1 (stereo not given)	none
COc1ccc(NC(=S)/N=C(\N)Nc2nc(C)c3ccc(C)cc3n2)cc1	tim10-1 inh 40 (no result: PfHsp90 set2) | tim10-1 confirm inactive
COCCn1c(N)c(C(=O)c2cccc(S(=O)(=O)N3CCCCCC3)c2)c(=O)[nH]c1=O	none (no result: NALP1 yeast inh)
Cc1c(Cl)cccc1NC(=S)NCCc1ccc(Cl)cc1	none
CC(=O)Nc1ccccc1OCC(=O)c1cc(C)n(Cc2cccs2)c1C	tim10-1 inh 48.4 (no result: PfHsp90 set2) | tim10-1 confirm inactive
Cc1c(C(=O)N2CCN(c3ccc(C(F)(F)F)cn3)CC2)oc2ccccc12	tim10-1 inh 41 | tim10-1 confirm 37
CC1CCCC(C)N1C(=O)COC(=O)Cc1c[nH]c2ccccc12 (stereo not given)	none (no result: NALP1 yeast inh)
O=[N+]([O-])c1cc(/C=N\O)ccc1Oc1ccc(F)cc1	tim10-1 inh 46 | tim10-1 confirm inactive
CC(NC(=O)Nc1cccc([N+](=O)[O-])c1)(C(F)(F)F)C(F)(F)F	tim10-1 inh 42 | tim10-1 confirm 33
CC(C)c1ccc(NC(=S)N2CCN(S(=O)(=O)c3ccccc3)CC2)cc1	tim10-1 inh 41.3 | tim10-1 confirm inactive
O=C(CCNC(=O)c1ccccc1Cl)Nc1nc(-c2ccc(F)cc2)cs1	none
COc1ccccc1N1CCN(C(=O)c2cc(-c3ccc(F)cc3)on2)CC1	none
Oc1ccc(/C=C/c2ccnc3ccccc23)cc1	none
CC1(C)Cc2ccccc2-c2n[nH]c(=S)n21	tim10-1 inh 56 | tim10-1 confirm inactive
COc1cc2[nH]c(=O)c(C(=O)NCc3ccccc3Cl)c(O)c2cc1OC	none
CCCS(=O)(=O)Nc1cccc(-c2nc3cccnc3s2)c1	none
Cc1ccc(-n2nc3c(c2NC(=O)c2ccc4c(c2)OCO4)CS(=O)(=O)C3)c(C)c1	none
c1ccc(Oc2cccc(Oc3ccccc3)n2)cc1	none (no result: NALP1 yeast inh)
CN1CCN(CC(=O)c2cc(C(C)(C)C)c(O)c(C(C)(C)C)c2)CC1	tim10-1 inh 44 | tim10-1 confirm inactive
Cc1cc(C)c(S(=O)(=O)NCC(=O)NCc2ccccn2)c(C)c1	none
CCn1c2ccccc2c2cc(/C=C(/C#N)C(N)=S)ccc21	none (no result: tim23-1 inh, tim10-1 inh, NALP1 yeast inh, TIM10 inh, NALP3 yeast inh)
Cc1occc1C(=O)N/N=C/C=C\c1ccccc1[N+](=O)[O-]	none
COc1ccc(C2CC(C(F)(F)F)n3nc(C(=O)NCCCn4ccnc4)cc3N2)cc1OC (stereo not given)	none
Cc1cccc2nc(COc3ccc(Cl)c4cccnc34)cn12	tim10-1 inh 40.5 | tim10-1 confirm 35.7
CCOC(=O)N1CCC(NC(=O)c2ccc3c(c2)N=C(CC)c2ccccc2S3)CC1	tim10-1 inh 45 | tim10-1 confirm inactive
O=C1NC(=O)/C(=C\c2ccc(N3CCOCC3)o2)N1	none
